This is part of a sample that, as a whole, favours compounds with a hit. Of some 79,000 tested, about 15% had one in any assay. The source made the active and inactive calls. Rule as the data show it: active = growth inhibition above about 70%; inactive = the rest.
Key:
[1] = NCI Yeast Anticancer Drug Screen. Data for the wt1 strain (AID 149);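 also: 0% = growth of vehicle-treated wt1 cultures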; settings: S. cerevisiae wt1 strain (SPY 50644) growth inhibition, stronger effect = higher value
Summary of the method: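 Readout: yeast growth inhibition, normalised to vehicle controls, in the wt1 strain exposed to test compounds.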

[2] = NCI Yeast Anticancer Drug Screen. Data for the rad50EPP+ strain (AID 151);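 also: 0% = growth of vehicle-treated control cultures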; settings: S. cerevisiae rad50 mutant strain, stronger effect = higher value
Summary of the method: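 Yeast strain carrying rad50 alteration (rad50EPP+) exposed to compounds; growth inhibition measured relative to vehicle-treated controls.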

[3] = NCI Yeast Anticancer Drug Screen. Data for the mgt1 strain (AID 153); settings: S. cerevisiae mgt1 mutant growth inhibition, stronger effect = higher value
Summary of the method: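 Yeast mgt1 strain (DNA repair/cell-cycle alteration panel) exposed to compounds; growth inhibition measured relative to vehicle-treated controls.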

[4] = NCI Yeast Anticancer Drug Screen. Data for the rad50 strain (AID 155);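 also: 0% = growth of vehicle-only cultures of the same strain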; settings: S. cerevisiae rad50 strain growth inhibition, stronger effect = higher value
Summary of the method: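 Compounds were tested on a yeast strain with an engineered DNA damage repair alteration; the reported value is growth inhibition normalised to vehicle treatment.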

[5] = NCI Yeast Anticancer Drug Screen. Data for the mec2-1 strain (AID 157); settings: S. cerevisiae mec2-1 strain, stronger effect = higher value
Summary of the method: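 mec2-1 yeast strain, carrying an alteration in DNA damage repair or cell cycle control, was exposed to compounds; growth inhibition was measured relative to vehicle-treated controls.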

[6] = NCI Yeast Anticancer Drug Screen. Data for the rad14 strain (AID 159);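 also: 0% = growth of vehicle-treated control cultures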; settings: S. cerevisiae rad14 strain growth inhibition, stronger effect = higher value
Summary of the method: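 Compound-treated yeast with a defined DNA-repair lesion; growth inhibition normalised to vehicle-treated cultures.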

[7] = NCI Yeast Anticancer Drug Screen. Data for the sgs1 mgt1 strain (AID 161);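 also: 0% = growth of cultures given vehicle only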; settings: S. cerevisiae sgs1 mgt1 strain, stronger effect = higher value
Summary of the method: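 Growth of a repair-deficient yeast mutant was monitored after compound treatment and expressed as inhibition relative to vehicle-treated cultures.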

[8] = NCI Yeast Anticancer Drug Screen. Data for the CLN2oe strain (AID 163);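 also: 0% = growth of vehicle-only control cultures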; settings: S. cerevisiae CLN2oe strain, stronger effect = higher value
Summary of the method: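 Yeast cells carrying a defined cell-cycle control alteration were exposed to test compounds. Growth inhibition was scored against vehicle-treated control cultures.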

[9] = NCI Yeast Anticancer Drug Screen. Data for the cln2 rad14 strain (AID 165);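 also: 0% = growth equal to vehicle treated cultures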; settings: S. cerevisiae cln2 rad14 strain, stronger effect = higher value
Summary of the method: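 Yeast carrying cln2 and rad14 alterations (cell cycle control and DNA damage repair) were exposed to compounds. Growth inhibition was measured against vehicle-treated controls.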

[10] = NCI Yeast Anticancer Drug Screen. Data for the bub3 strain (AID 167); settings: S. cerevisiae bub3 mutant strain, stronger effect = higher value
Summary of the method: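 Growth of a checkpoint-deficient yeast mutant is measured after compound exposure. Values represent inhibition relative to vehicle.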

[11] = NCI Yeast Anticancer Drug Screen. Data for the wt2 strain (AID 169);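 also: 0% = growth of vehicle-treated yeast cultures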; settings: S. cerevisiae wt2 strain growth inhibition, stronger effect = higher value
Summary of the method: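 Yeast cells were exposed to test compounds, and growth inhibition was measured relative to vehicle-treated controls.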

[12] = NCI Yeast Anticancer Drug Screen. Data for the mlh1 strain (AID 171);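 also: 0% = growth of vehicle-treated control cultures of the same strain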; settings: S. cerevisiae mlh1 strain growth inhibition, stronger effect = higher value
Summary of the method: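 Yeast carrying a defined genetic alteration in DNA damage repair or cell cycle control were exposed to test compounds. Growth inhibition was measured relative to vehicle-treated controls.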

[13] = NCI Yeast Anticancer Drug Screen. Data for the sgs1 strain (AID 173);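 also: 0% = growth of vehicle-only control cultures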; settings: S. cerevisiae sgs1 mutant, stronger effect = higher value
Summary of the method: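 Yeast mutant strains carrying defined defects in DNA damage repair or cell cycle control were exposed to test compounds. Growth inhibition was scored against vehicle-treated controls.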

[14] = NCI Yeast Anticancer Drug Screen. Data for the mlh1 rad18 strain (AID 175); settings: S. cerevisiae mlh1 rad18 strain growth inhibition, stronger effect = higher value
Summary of the method: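 Growth inhibition of the yeast strain was measured after compound exposure and expressed relative to vehicle-treated controls. The strain carries defined defects in DNA damage repair.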

[15] = NCI Yeast Anticancer Drug Screen. Data for the rad18 strain (AID 177); settings: S. cerevisiae rad18 mutant growth inhibition, stronger effect = higher value
Summary of the method: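 Yeast carrying a defined DNA damage repair alteration were exposed to compounds. Growth inhibition was expressed relative to vehicle-treated controls.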

[16] = at 5.0 µM (retest, dose inferred, filed as 0.5)
[17] = at 50.0 µM (retest, dose inferred, filed as 5.0)

Measured: growth inhibition

O=c1c(Br)cc2c(-c3ccccc3)c3cc(Br)c(O)c(Br)c3oc-2c1Br
active: [4]; at 11.0 µM 89% | [4]; at 33.0 µM 87% | [4]; at 50.0 µM 80.8% | [4]; at 100.0 µM 80% | [5]; at 50.0 µM 78.4% | [10]; at 11.0 µM 76% | [10]; at 33.0 µM 92% | [10]; at 100.0 µM 79% | [14]; at 50.0 µM 83.4%
inactive: [1]; at 1.2 µM -1% | [1]; at 3.7 µM 11% | [1]; at 11.0 µM 9% | [1]; at 33.0 µM 0% | [1]; at 100.0 µM -4% | [2]; at 1.2 µM 1% | [2]; at 3.7 µM 23% | [2]; at 11.0 µM 38% | [2]; at 33.0 µM 57% | [2]; at 100.0 µM 39% | [3]; at 1.2 µM 0% | [3]; at 3.7 µM -2% | [3]; at 11.0 µM 9% | [3]; at 33.0 µM 28% | [3]; at 100.0 µM 23% | [4]; at 1.2 µM -54% | [4]; at 3.7 µM 24% | [4]; [16] 22% | [4]; [17] 13% | [5]; at 1.2 µM 1% | [5]; at 3.7 µM 4% | [5]; [16] 54% | [5]; at 11.0 µM -1% | [5]; at 33.0 µM -3% | [5]; [17] 28% | [5]; at 100.0 µM -1% | [6]; at 1.2 µM 2% | [6]; at 3.7 µM 17% | [6]; at 11.0 µM 31% | [6]; at 33.0 µM 22% | [6]; at 100.0 µM -4% | [7]; [16] 16% | [7]; [17] 7% | [7]; at 50.0 µM 61.3% | [8]; at 1.2 µM 3% | [8]; at 3.7 µM 5% | [8]; at 11.0 µM 9% | [8]; at 33.0 µM 23% | [8]; at 100.0 µM 15% | [9]; [16] 28% | [9]; [17] 12% | [9]; at 50.0 µM 55% | [10]; at 1.2 µM -4% | [10]; at 3.7 µM 4% | [10]; [16] 6% | [10]; [17] -6% | [10]; at 50.0 µM 54.2% | [11]; at 1.2 µM 10% | [11]; at 3.7 µM 17% | [11]; at 11.0 µM 21% | [11]; at 33.0 µM 18% | [11]; at 100.0 µM 6% | [12]; at 1.2 µM 0% | [12]; at 3.7 µM -29% | [12]; at 11.0 µM 12% | [12]; at 33.0 µM 18% | [12]; at 100.0 µM 25% | [13]; at 1.2 µM 0% | [13]; at 3.7 µM 8% | [13]; at 11.0 µM 26% | [13]; at 33.0 µM 22% | [13]; at 100.0 µM 13% | [14]; [16] 67% | [14]; [17] 58% | [15]; at 1.2 µM -8% | [15]; at 3.7 µM 9% | [15]; at 11.0 µM 1% | [15]; at 33.0 µM -2% | [15]; at 100.0 µM -10%
